NS1 inh: qHTS Assay for Inhibitors of Influenza NS1 Protein Function | Potency, µM (highest dose often 46.1 µM), for the others: top-dose activity, positive = more growth | 270,000 compounds, 0.4% hits; calls by dose curve; also: potency is read from the fitted curve at half-maximal effect; actives are rising curves; nearly all actives have a fitted effect of over 50% in size
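Recovery from NS1-induced slow growth read by OD600 in budding yeast switched to galactose assay medium (pH 6.0, -URA) at 1:100 dilution. Compound 23 nl per well; the matching strain lacking NS1 serves as control.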
Shiga inhibitor: A qHTS for Small Molecule Inhibitors of Shiga Toxin | Vero cells, Shiga toxin protein synthesis inhibition reporter | inhibition, % at 38.7 µM | 290,000 compounds, 9.2% hits; in the data active = inhibition mostly above about 28%, no sharp cut-off; inactive = mostly below about 43%; also: 0% is about no effect
Pf growth 48h: Primary qHTS for delayed death inhibitors of the malarial parasite plastid, 48 hour incubation. P. falciparum luciferase growth in erythrocytes, 48 h. 310,000 compounds, 5.9% hits. Potency, µM (titrated, usually from 28.7 µM), for the others: at the top dose activity change, negative = inhibition, most hits filed as inhibitors; also: potency is read from the fitted curve at half-maximal effect; % is scaled to controls: 0 for no effect and ±100 for the full control effect
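Erythrocytes infected with P. falciparum carrying an integrated firefly luciferase reporter (2% hematocrit, 0.1% parasitemia final) were exposed to compounds in RPMI 1640 with 0.5% Albumax at 37 C, 5% CO2. Growth inhibition was scored as reduced luminescence.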
Pf growth 96h: Primary qHTS for delayed death inhibitors of the malarial parasite plastid, 96 hour incubation; P. falciparum luciferase reporter growth, 96 h; Potency, µM (series often up to 28.7 µM), inactives show at the highest dose activity change, negative = inhibition, hits mostly inhibitors; 320,000 compounds, 6.9% hits; AID 504834, 2011; also: potency is read from the fitted curve at half-maximal effect; % is scaled to controls: 0 for no effect and ±100 for the full control effect
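Infected RBCs, 2% Hct / 0.05% parasitemia final; luciferase-reporter P. falciparum; cpd 96 h, 37 C, 5% CO2; luciferase detection reagent; luminescence.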
Cycloheximide cs: Cycloheximide Counterscreen for Small Molecule Inhibitors of Shiga Toxin; 300,000 compounds, 12% hits; cell reporter, cycloheximide protein synthesis inhibition counterscreen; max response, %; in the data active = max response mostly above about 13%, no sharp cut-off; inactive = mostly below about 14%; also: read at 38.3 µM for the half of the compounds with a filed dose; 0% is about no effect
* = called active by the depositor; u = inconclusive; x = not tested or not shown; [ ] = dose if it differs, or a comment. Shown are actives, neighbours in structure and some others; about 21% of the full set was active somewhere. Unless noted, calls follow the shape of the dose curve; as a rule, active = well fitted inhibition curve with a large enough effect; inconclusive = small, poorly fitted or top-dose-only effect, or another doubt; inactive = no such curve, though single readings can be large or run the other way.

SMILES	NS1 inh	Shiga inhibitor	Pf growth 48h	Pf growth 96h	Cycloheximide cs
Cc1cc(S(=O)(=O)Nc2noc3ccccc23)ccc1F	-2%	1	0%[0.00184 µM]	33%	-5
C#CCOCCOCCOCCNc1nc(N2CCN(C(=O)[C@H]([C@@H](C)CC)n3cc([C@@H](N)CC(C)C)nn3)CC2)nc(N2CCN(C(=O)[C@H](CCCCN)n3cc([C@@H](N)CO)nn3)CC2)n1	4%	-5	0%	0%	-1
COc1cc(C(=O)Nc2ccc(C)cc2)c(-n2cnnn2)cc1OC	-7%	-21	-28%	u	-1
N#Cc1nc(COc2ccc(Br)cc2)oc1N1CCN(Cc2ccccc2)CC1	-85%	33	20%	26%	-1
COc1ccc(/C=C/C(=O)O/N=C(\N)c2cccnc2)cc1OC	-9%	25	u	u	29*
CSc1nc2ccsc2c(=O)n1-c1ccccn1	11%	-2	u	-8%	1
CCOc1ccc(S(=O)(=O)NCCC(=O)NCc2ccncc2)cc1	x	x	-2%	8%	x
Cc1ccc2[nH]c3c(=O)n(CCCN4CCOCC4)cnc3c2c1	4%	33	31%	x	10
Cc1ccc(SC(=O)c2c([N+](=O)[O-])c(C)nn2C)cc1	-54%	9	-2%	-18%	12*
COc1ccc(/C=N/Nc2nc(Nc3ccccc3)nc(N3CCCC3)n2)cc1[N+](=O)[O-]	x	-17	2.1µM*	-6%	-1
Cc1ccc(-c2nc3ccccc3s2)cc1S(=O)(=O)N1CCCC1	15%	43	x	u	30*
Cc1cccc(CCN2C(N(C)C)=NC[C@@H]2C)c1	x	x	2%	49%	x
CCOC(=O)c1sc(NC(=O)/C=C/c2cnn(C)c2C)c(C(=O)OC(C)C)c1C	6%	-8	u	u	9
CCc1ccccc1NC(=O)N1CCCc2ccccc21	4%	59*	30%	61%	43*
ClCc1csc(-c2ccc(Cl)cc2)n1	-1%	18	6%	-2%	-1
CCN1CCN(C(=O)CCc2nnc(CCc3ccc(OC)cc3)o2)[C@@H](C)C1=O	-2%	30	3%	29%	23*
Cc1ccc(NC(=O)c2sc3ncn(CC(=O)N4CCOCC4)c(=O)c3c2C)c(Br)c1	8%	-5	18%	12µM*	-6
O=C1C2C3CCC(C3)C2C(=O)N1c1ccc(OS(=O)(=O)c2ccccc2)cc1 (stereo unspecified)	-6%	78*	70%	2%	33*
O=C(Nc1ccccc1)Nc1nc(-c2ccc(F)c(F)c2)cs1	0%	6	12µM*	13µM*	6
CC(=O)Nc1nnc(SCc2ccccc2F)s1	-48%	44*	73%	x	24*
O=C(NCc1cccnc1)c1ccc(COc2ccc(Cl)cc2)cc1	x	77	35%	313%	8
CCOC(=O)c1[nH]c2ccc(OC)cc2c1NC(=O)CN1CCc2ccccc2C1	-74%	-15	u	12µM*	1
CSCCC(NC(=O)c1ccco1)C(=O)OCC(=O)N1c2ccccc2NC(=O)C1(C)C (stereo unspecified)	x	x	-20%	-25%	x
CC/C(=N\NC(=O)Nc1ccccc1)c1c(O)n(Cc2ccccc2)c(=O)[nH]c1=O	0%	105*	-1%	31%	35*
Cc1nc(NC(=O)c2cccs2)ccc1Br	-8%	106*	319%	22%	54*
SMILES	NS1 inh	Shiga inhibitor	Pf growth 48h	Pf growth 96h	Cycloheximide cs
NS(=O)(=O)c1ccc(N2CCOCC2)c(C(=O)NCc2ccc3c(c2)OCO3)c1	x	x	53%	19%	x
CCOC(=O)c1cccc(NS(=O)(=O)c2c(C)[nH]c(C)c2C(=O)N2CCCC2)c1	-4%	1	3%	u	-5
O=C(NCc1ccco1)c1c(O)c2cccc3c2n(c1=O)CCC3	-5%	14	13%	13µM*	-2
CCOc1cc(C2C(C#N)=C(N)Oc3n[nH]c(CC)c32)ccc1OCCN1CCOCC1 (stereo unspecified)	-6%	0	u	9.3µM*	-2
COc1ccc(CC(=O)N/N=C(\C)c2cccs2)cc1OC	16%	-18	5%	u	-2
COc1ccc(Cl)cc1NC(=O)CN(C)C(=O)c1cc2c(s1)CCCC2	x	x	9.3µM*	5.2µM*	x
Cc1cccc(NS(=O)(=O)c2cc(C(=O)N3CCN(C)CC3)ccc2C)c1	9%	-4	x	9.3µM*	-5
COc1ccc(S(=O)(=O)Nc2cccc3cccnc23)c([N+](=O)[O-])c1	x	-7	x	x	31
CCCCCCCC(=O)Oc1ccc(C(=O)Nc2cc(C)on2)cc1	5%	13	99%	43%	25
CC(Nc1nc(-c2ccncc2)nc2ccccc12)c1ccccc1 (stereo unspecified)	-3%	-5	5.2µM*	4.7µM*	-5
O=C(CC(=O)NC1CCCCC1)N/N=C/c1ccccc1Cl	7%	-11	19%	u	-1
Cc1cc(=O)oc2ccc(OCC(=O)N(Cc3ccc(F)cc3)Cc3ccco3)cc12	-44%	76*	10µM*	u	47*
CCOc1ccc(CNC(=O)CN2C(=O)CSc3ccc(S(=O)(=O)N4CCOCC4)cc32)cc1OC	-19%	-4	13%	u	-3
COc1cc(=O)[nH]c(SC(C)C(=O)Nc2cccc3ccccc23)n1 (stereo unspecified)	7%	-2	23%	22%	-7
c1csc(-c2csc3nc(CN4CCOCC4)nc(NCc4ccc5c(c4)OCO5)c23)c1	-37%	1	u	8.3µM*	8
O=C(C1CCCCC1)N(Cc1nc2sc3c(c2c(=O)[nH]1)CCCC3)Cc1cccs1	-44%	50	18%	x	-3
O=C(Oc1ccc2c(c1)OCO2)c1ccc(F)cc1Cl	-42%	137*	11%	u	72*
CC1Cc2ccccc2N1S(=O)(=O)c1cccc(C(=O)N2Cc3ccccc3CC2C(N)=O)c1 (stereo unspecified)	x	x	u	13µM*	x
CCC(C)c1ccc(C2C3=C(Nc4nc(N)[nH]c(=O)c42)c2ccccc2C3=O)cc1 (stereo unspecified)	0%	-1	-17%	u	-2
O=C(NC1CCCCCC1)c1ccc(CN2CCOCC2)cc1	-12%	96*	54%	10µM*	41*
O=C(Nc1ccc(NC(=O)c2ccco2)cc1)c1ccc2c(c1)OCCO2	x	-19	-11%	309%	17
Cc1ccc(-c2csc3nc(-c4ccncc4)[nH]c(=O)c23)cc1	2%	-9	-5%	4%	-8
O=C(Cn1cc2c(n1)CCCCC2)N1CCCCC1	u	38	36%	12%	18*
O=C(/C=C\Nc1cccc(F)c1)c1cccs1	-20%	42*	108%	274%	40*
COc1ccccc1CN1CCNC(=O)C1CC(=O)NCCOc1cccnc1 (stereo unspecified)	5%	-3	31%	u	-2
COc1ccc(S(=O)(=O)N2CCN(c3ccccn3)CC2)c(OC)c1	-16%	-6	16%	4.7µM*	2

Screens deposited in PubChem by National Center for Advancing Translational Sciences (NCATS).
